Laboratory results reported in PubChem BioAssay AID1159580 (chemical genetic matrix, 2015).
Values joined by “and” are separate entries in the source; they are usually repeats but may differ in a detail not shown here. Identical values can stand only once. The campaign covered roughly 5,500 compounds. About 2,000 (36%) were called active. Not shown: some 18% with an inconclusive outcome. Rule as the data show it: active = normalized growth mostly below about 0.91 (no sharp cut-off); inconclusive = no clear call, values can overlap the other calls; inactive = mostly above about 0.92. Some of the results follow.

Experiment: chemical genetic growth profiling, strain panel (AID 1159580);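 also: tested at 20 µM; growth read once vehicle control cultures reached saturation at 30 °C; 1 = growth at the plate median or of vehicle wells; lower values mean less growth of the strain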
Details: S. cerevisiae deletion strains, growth OD

Measured: normalized growth

C/C=C(\C)C(=O)O[C@H]1C[C@@H](OC(C)=O)[C@@]2(C(=O)OC)CO[C@@H]3C2[C@]12CO[C@](O)(C(=O)OC)[C@H]2[C@](C)(C12O[C@@]1(C)[C@H]1C[C@@H]2OC2OC=C[C@@]21O)[C@@H]3O (stereo partly specified)
inactive: locus YAL013W, strain DEP1, hits give low values 0.99 | locus YAL021C, strain ccr4, hits give low values 1 | locus YAL026C, strain drs2, hits give low values 0.982 | locus YAL030W, strain snc1, hits give low values 0.976 | locus YBL061C, strain skt5, hits give low values 0.978 | locus YBR009C, strain hhf1, hits give low values 0.977 | locus YBR021W, strain FUR4, hits give low values 0.997 | locus YBR023C, strain chs3, hits give low values 0.985 | locus YBR171W, strain sec66, hits give low values 0.98 | locus YBR229C, strain ROT2, hits give low values 0.99 | locus YBR231C, strain swc5, hits give low values 0.991 | locus YBR279W, strain paf1, hits give low values 0.992 | locus YCL011C, strain gbp2, hits give low values 0.978 | locus YCL016C, strain dcc1, hits give low values 0.964 | locus YCL029C, strain bik1, hits give low values 0.955 | locus YCL061C, strain MRC1, hits give low values 0.986 | locus YCL069W, strain vba3, hits give low values 0.974 | locus YCR088W, strain abp1, hits give low values 0.986 | locus YDL005C, strain med2, hits give low values 0.963 | locus YDL040C, strain nat1, hits give low values 0.973 | locus YDL074C, strain BRE1, hits give low values 0.964 | locus YDL101C, strain DUN1, hits give low values 0.977 | locus YDL134C, strain PPH21, hits give low values 0.99 | locus YDL185W, strain tfp1, hits give low values 0.978 | locus YDL192W, strain arf1, hits give low values 0.986 | locus YDR001C, strain nth1, hits give low values 0.97 | locus YDR069C, strain doa4, hits give low values 0.969 | locus YDR101C, strain arx1, hits give low values 0.975 | locus YDR137W, strain rgp1, hits give low values 0.984 | locus YDR150W, strain NUM1, hits give low values 1 | locus YDR159W, strain sac3, hits give low values 0.994 | locus YDR162C, strain NBP2, hits give low values 1 | locus YDR195W, strain ref2 0.938 | locus YDR297W, strain sur2, hits give low values 0.975 | locus YDR318W, strain mcm21, hits give low values 0.977 | locus YDR334W, strain swr1, hits give low values 0.973 | locus YDR335W, strain msn5, hits give low values 0.981 | locus YDR388W, hits give low values 0.985 | locus YDR392W, strain spt3, hits give low values 0.969 | locus YDR502C, strain sam2, hits give low values 0.992 | locus YEL003W, strain gim4, hits give low values 1 | locus YEL037C, strain rad23, hits give low values 0.977 | locus YEL061C, strain CIN8 (second series), hits give low values 0.973 | locus YEL061C, strain CIN8, hits give low values 0.995 | locus YER015W, strain faa2, hits give low values 0.987 | locus YER016W, strain bim1, hits give low values 0.977 | locus YER110C, hits give low values 0.971 | locus YER111C, strain swi4, hits give low values 0.983 | locus YER155C, strain BEM2 (second series), hits give low values 0.981 | locus YER155C, strain BEM2, hits give low values 0.997 | locus YER167W, strain BCK2, hits give low values 1 | locus YFR010W, strain ubp6, hits give low values 0.979 | locus YGL078C, strain dbp3, hits give low values 0.995 | locus YGL086W, strain mad1, hits give low values 1 | locus YGL167C, strain pmr1, hits give low values 0.97 | locus YGL173C, strain kem1, hits give low values 0.982 | locus YGL227W, strain vid30, hits give low values 0.99 | locus YGL240W, strain doc1, hits give low values 1 | locus YGL248W, strain PDE1, hits give low values 0.99 | locus YGL253W, strain hxk2, hits give low values 0.986 | locus YGR078C, strain PAC10, hits give low values 0.997 | locus YGR135W, strain pre9, hits give low values 0.971 | locus YGR229C, strain SMI1, hits give low values 1.01 | locus YGR252W, strain gcn5, hits give low values 1.03 | locus YHR013C, strain ard1, hits give low values 0.964 | locus YHR027C, strain rpn1, hits give low values 0.965 | locus YHR030C, strain SLT2, hits give low values 0.989 and 0.98 | locus YHR079C, strain IRE1 (second series), hits give low values 0.969 | locus YHR079C, strain IRE1, hits give low values 0.991 | locus YHR094C, strain hxt1, hits give low values 0.985 | locus YHR129C, strain ARP1, hits give low values 0.992 | locus YHR142W, strain chs7, hits give low values 0.974 | locus YHR200W, strain rpn10, hits give low values 0.987 | locus YIL066C, strain RNR3, hits give low values 0.99 | locus YIL073C, strain SPO22, hits give low values 0.994 | locus YIL125W, strain kgd1, hits give low values 0.995 | locus YIR030C, strain dcg1, hits give low values 0.997 | locus YJL092W, strain hpr5, hits give low values 0.981 | locus YJL095W, strain BCK1 (second series), hits give low values 0.983 | locus YJL095W, strain BCK1, hits give low values 0.98 and 0.993 | locus YJL115W, strain asf1, hits give low values 0.963 | locus YJL129C, strain trk1, hits give low values 0.978 | locus YJL134W, strain LCB3, hits give low values 0.991 | locus YJL154C, strain vps35, hits give low values 0.969 | locus YJL164C, strain tpk1, hits give low values 0.969 | locus YJL166W, strain qcr8, hits give low values 0.99 | locus YJL168C, strain set2, hits give low values 0.978 | locus YJL187C, strain SWE1 (second series), hits give low values 0.978 | locus YJL187C, strain SWE1, hits give low values 0.982 | locus YJR043C, strain POL32, hits give low values 0.996 | locus YJR066W, strain TOR1, hits give low values 0.933
